Source: PubChem BioAssay AID1813 (Broad Institute, 2009)
In all, about 300,000 compounds went through this assay and about 2,500 (0.83%) were called active. Cut-off read from the data, not from the text of the source: active = inhibition above about 60%; inconclusive = no clear call, values can overlap the other calls; inactive = below that. For the sample, actives were picked, then their nearest neighbours and some compounds at random.

assay: MLPCN primary screen, SNCA 5' untranslated region (AID 1813); conditions: alpha-synuclein 5'UTR reporter, inhibitor activity; hits give high values; tested at 7.5 µM;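 note: H4 neuroglioblastoma cells stably carrying SNCA 5'UTR luciferase fusion; 0% = DMSO wells and 100% = positive control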

inhibition, inactive:
Oc1cccc(/C=N/Nc2ccc(Cl)nn2)c1O -6.82%
Cc1cccc(OCC(=O)NCCCNC(=O)c2ccccn2)c1 8.27%
COc1cccc(C(=O)n2ccc(-c3cccs3)n2)c1 2.56%
COc1ccc(C(=O)CC(=O)C(=O)Nc2cc([N+](=O)[O-])ccc2OC)cc1 -25.8%
CCOc1ccc(C2C(C(=O)NC)=C(C)Nc3nc4ccccc4n32)cc1OC (stereo unspecified) 10.1%
CC(=O)N1c2ccc(S(=O)(=O)N3CCCC(C(=O)Nc4cccc(F)c4)C3)cc2CC1C (stereo unspecified) 4.33%
COC(=O)C1=C(C)NC(=O)CC1c1ccccc1OC (stereo unspecified) 2.02%
COC(=O)CN1C(=O)N/C(=C/c2ccc(OC)c(C)c2OC)C1=O -8.7%
Cc1ccc(C(=O)Nc2nnc(C3=COCCO3)o2)cc1C -10.3%
CC1(C)OC(=O)N2CCc3ccccc3C21C (stereo unspecified) -10.7%
CCCCN(C)CCC(=O)Nc1ccc(Cl)cc1 -18.3%
Cc1cccc(N2CCN(S(=O)(=O)c3ccc4[nH]c(=O)c(=O)[nH]c4c3)CC2C)c1 (stereo unspecified) 3.92%
O=C(O)c1cc2c(cc1NC(=O)c1c(F)cccc1Cl)OCCCO2 23.8%
CC(C)CN(C(=O)c1ccc2c(c1)OCO2)C1CCS(=O)(=O)C1 (stereo unspecified) -8.68%
Cc1ccc(CC(=O)N(C)CC(=O)N(CC(C)C)c2c(N)n(CC(C)C)c(=O)[nH]c2=O)cc1C 15%
COc1ccc(NC(=O)Cn2ncn3c(cc4ccccc43)c2=O)c(OC)c1OC 30%
CCCC1=Nc2cc(C(=O)NCCN3CCCC3)ccc2Sc2ccccc21 -14.6%
Cn1c(Cc2cccs2)nnc1SCC(=O)Nc1ccccc1 11%
Cc1ccc(C(=O)O)cc1NC(=O)c1ccc(Cn2nc(C)c(Cl)c2C)o1 -17.2%
CN1CN(C)c2ccc([N+](=O)[O-])c3cccc1c23 35.2%
CSCc1nnc(NC(=O)c2ccc(S(=O)(=O)N3CCCCC3C)cc2)o1 (stereo unspecified) 14.5%
COc1ccc(NC(=O)CN(C)C(=O)Cc2coc3cc(C)c(C)cc23)cc1 6.29%
O=C(NCCN1C(=O)C2C3C=CC(C3)C2C1=O)Nc1ccccn1 (stereo unspecified) -5.4%
COc1ccc(CN2[C@@H](CC(=O)O)c3cc(F)ccc3S2(=O)=O)cc1 -3.17%
COCCNc1nc(N)c([N+](=O)[O-])c(N2CCCCCC2)n1 17.3%
Cc1csc2nc(O)c(C(=O)NCCN3CCOCC3)c(=O)n12 0.0631%
COc1ccc2[nH]c3nc(SCC(=O)NC4CC4)nnc3c2c1 -39.5%
COCCCn1c(SCC(=O)NC2CCCC2)nnc1-c1ccccc1 4.11%
CCC1(CC)C(=O)C2=C3C1[C@H](C(=O)OC)C=C(C(=O)OC)C[C@H]3[C@H]1C(=O)N(Cc3ccccc3)C(=O)[C@H]1[C@H]2C (stereo partly specified) 6.19%
Cc1cc(C(F)F)nn1CC(=O)NC1CCCCCC1 -7.74%
O=c1c2ccccc2nc2n1C1(CCCCC1)Cc1ccccc1-2 0.0175%
CCc1ccc2nc(N(CCCN(C)C)C(=O)c3ccc4c(c3)OCCO4)sc2c1 -34.6%
CCN(CC)S(=O)(=O)c1ccc(N2CCCC2)c(NS(=O)(=O)c2cccs2)c1 -11.1%
Cc1ccc2nc(-c3ccncc3)cc(C(=O)Nc3ccncc3)c2c1 5.38%
Cc1cc(Oc2ccc(Cl)cc2)nc(SCC(=O)c2ccccc2)n1 27.8%
CCOc1cccc(/C=C/c2ccc3ccccc3n2)c1OC(C)=O 49.2%
COC(=O)c1c(NC(=O)c2ccc(S(=O)(=O)N3CCOCC3)cc2)sc2c1CCN(C(C)C)C2 -85.3%
N#CC(C(=O)c1ccc(S(=O)(=O)N2CCCCCC2)cc1)c1nc2ccccc2[nH]1 (stereo unspecified) -4.96%
Oc1ccc(/C=N/Nc2ccc(C(F)(F)F)cn2)cc1O -195%
O=C(OCC(=O)c1cccs1)C1=COCCO1 -103%
Cc1ccc2nc(-c3ccc(SCC(=O)Nc4cc(C)on4)nc3)[nH]c2c1 -160%
CCCNC(=O)N1CCN(C(=O)NCCC)CC1 8.45%
COc1ccccc1OC(C)C(=O)Nc1ccc(S(=O)(=O)Nc2nccs2)cc1 (stereo unspecified) 8.93%
COCCC(=O)N1CCC(Oc2ccc(C(=O)NCc3ccon3)cc2)CC1 -4.68%
CN(CC(=O)Nc1c(Cl)cccc1Cl)C(=O)c1ccncc1 8.69%
CC1=NN(/C(=N\c2nnc(C)s2)Nc2ccccc2)[C@H](c2ccc(C)cc2)S1 -19.5%
COc1ccc2c(C(=O)c3ccc(C)cc3)n(CCC(N)=O)[n+]([O-])c2c1 -21.1%
CCOC(=O)c1sc(C)c2c1NC(C)(c1cccc3ccccc13)NC2=O (stereo unspecified) 31.1%
O=C(O)CCn1c(SCc2cc(=O)n3ccccc3n2)nc2ccsc2c1=O -7.14%
Cc1nc2ccccc2c(=O)n1-c1ccc(F)c(NC(=O)c2cccs2)c1 9.3%

inhibition, active:
CCOc1cc2[nH]c(=S)n(Cc3ccc(C(=O)N4CCN(C)CC4)cc3)c(=O)c2cc1OCC 86.1%
CCCCCc1ccc(-c2ccc(OCC)cc2)nc1 79.7%
COc1cccc(/C=N/Nc2ncc(C(F)(F)F)cc2Cl)c1O 76.7%
Oc1ccc(Br)cc1/C=N/Nc1ccccn1 66.4%
CC[C@]1(O)CC2CN(CCc3c([nH]c4ccccc34)[C@@](C(=O)OC)(c3cc4c(cc3OC)N(C=O)[C@H]3[C@@](O)(C(=O)OC)[C@H](OC(C)=O)[C@]5(CC)C=CCN6CC[C@]43[C@@H]65)C2)C1 (stereo partly specified) 102%
CCc1ccc2c(c1)C1(NN=C(c3ccccc3)S1)C(=O)N2 (stereo unspecified) 71.7%
C=CCn1c(C)cc(C2=NNC(=NCC)SC2)c1C 105%
COc1ccc(/C=C/C(=O)Nc2ccc(C34CC5CC(CC(O)(C5)C3)C4)cc2)cc1OC 76.5%
CCOC(=O)N1CCN(S(=O)(=O)c2ccc(C(=O)Nc3ccc(F)cc3F)cc2)CC1 69.5%
CC[n+]1cc(C)ccc1/C=C/c1ccc(N(C)C)cc1 90.6%
CN(C)CCCN(C(=O)c1ccc(S(=O)(=O)N2CCCCCC2)cc1)c1nc2ccc(Br)cc2s1 75.3%
